Test results as given in PubChem BioAssay (NCATS).
Entries after “also recorded” stand apart in the source; their conditions may differ. Results filed as inconclusive are left out. Where a call stands in place of a potency, no number is given. Activity calls are given as the source filed them. Unless noted, the call rests on the fitted dose curve.

What was measured:
[1] = Cytotoxicity counterscreen for inhibitors of SARS-CoV-2 cell entry (AID 1645845); further: nearly all actives have a fitted effect of over 50% in size
Summary of the method: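 Counterscreen run in the same HEK293-ACE2 line as the pseudotyped-particle entry assay, without particles. Viability after 48 h at 37 C was read as ATP luminescence, scaled between cell-containing and cell-free wells.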

[2] = Primary qHTS to identify inhibitors of SARS-CoV-2 cell entry (AID 1645846); further: nearly all actives have a fitted effect of over 45% in size
Summary of the method: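 Luminescence readout (Bright-Glo luciferase) 48 h after pseudoparticle addition. HEK293-ACE2 cells, 1500/well; compound pre-incubation 1 h; Normalized to spike PP and bald PP.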

[3] = molecular target: Papain (Carica papaya) (UniProt P00784); assay: Primary qHTS assay for inhibitors of the protease papain (AID 1645873; active means well fitted inhibition curve with a large enough effect;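 further: papain turnover of Z-FR-AMC read as the AMC fluorescence gain over 10 min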)
[4] = activity change, negative = inhibition: at 57.1 µM (top of the series) unless noted

Chain of Papain (Carica papaya) (P00784 whole entry, looked up): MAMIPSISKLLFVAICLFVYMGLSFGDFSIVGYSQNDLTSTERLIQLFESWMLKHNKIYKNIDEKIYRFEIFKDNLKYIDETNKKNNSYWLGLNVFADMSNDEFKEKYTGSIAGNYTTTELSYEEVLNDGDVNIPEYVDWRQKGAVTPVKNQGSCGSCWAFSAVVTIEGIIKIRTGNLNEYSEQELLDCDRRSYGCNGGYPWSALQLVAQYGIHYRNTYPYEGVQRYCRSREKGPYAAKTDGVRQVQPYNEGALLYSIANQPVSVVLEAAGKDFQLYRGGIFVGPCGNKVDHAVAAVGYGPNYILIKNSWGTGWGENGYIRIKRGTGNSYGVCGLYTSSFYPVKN

## NCCS(=O)(=O)O
[1]
  Potency: inactive
[2]; [4]
  Potency: inactive
  activity change, negative = inhibition: -2.14%

## Nc1ccc(S(N)(=O)=O)cc1
[1]
  Potency: inactive
[2]; [4]
  Potency: inactive
  activity change, negative = inhibition: -17.3%

## Clc1ccc2nsnc2c1NC1=NCCN1
[1]
  Potency: inactive
[2]; [4]
  Potency: inactive
  activity change, negative = inhibition: -13.9%

## CCCCCN(C)CCC(O)(P(=O)(O)O)P(=O)(O)O
[1]
  outcome: inactive [at 11.3 µM]; also recorded: inactive [at 5.25 µM]
[2]; SARS-CoV-2 pseudovirus cell entry assay, luminescence, at 5.25 µM (top of the series)
  activity change, negative = inhibition: -11.4%
[2]; SARS-CoV-2 pseudovirus cell entry assay, luminescence, at 11.3 µM (top of the series)
  activity change, negative = inhibition: -30.6%
[3]
  outcome: inactive

## C#CCN[C@@H]1CCc2ccccc21
[1]
  Potency: inactive
